Screening data: PubChem, National Center for Advancing Translational Sciences (NCATS)
In the library only some 6.5% were active in any assay of this set; here they are far more common.
MARV entry inh: blocks Marburg virus binding to or entry into cells; Potency, µM (top dose mostly 37.8 µM), inactives show top-dose activity change, negative = inhibition, hits mostly inhibitors; actives 1.8% (n = 300,000); Marburg virus pseudotyped entry inhibition, cell reporter; calls by dose curve; tested in HEK293 cells; note: potency is the fitted concentration of half-maximal effect
FMDV antiviral: antivirals against foot and mouth disease virus. FMDV antiviral cell-based qHTS. Potency, µM (top dose mostly 57.9 µM), for inactives: at the highest dose activity change, negative = inhibition, most hits filed as inhibitors. actives 1.2% (n = 410,000). AID 1159524; calls by dose curve; tested in HEK293T cells; note: read-out not given here; potency is the fitted concentration of half-maximal effect; nearly all actives have a fitted effect of over 45% in size
HCMV inh: inhibitors of human cytomegalovirus. activity change, negative = inhibition, % at 57.5 µM. actives 4.5% (n = 410,000). HFF cells, HCMV-luciferase reporter, 72 h; active compounds read low; in the data active = activity change below about -60%; inconclusive = no clear call, values can overlap the other calls; inactive = above about -39%
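Two-dose cell screen: HFF monolayers treated with compounds and infected with luciferase-expressing HCMV at 1 PFU/cell, 72 h at 37C, then lysed for luciferase measurement.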
LASV entry inh: inhibitors of Lassa virus binding or cell entry | Lassa virus pseudotype entry inhibition, cell reporter | Potency, µM (series often up to 37.9 µM), for the others: at the highest dose activity change, negative = inhibition, usual class: inhibitors | actives 1.2% (n = 300,000) | AID 540256; calls by dose curve; tested in HEK293 cells; note: potency is the fitted concentration of half-maximal effect; nearly all actives have a fitted effect of over 50% in size
Vaccinia mCherry: inhibitors of vaccinia virus infection (mCherry reporter signal); Vaccinia virus mCherry reporter infection, fluorescence; actives 0.63% (n = 310,000); Potency, µM (doses to about 36.5 µM), for inactives: at the highest dose activity change, negative = inhibition, usual class: inhibitors; calls by dose curve; tested in A549 cells; note: potency is the fitted concentration of half-maximal effect; nearly all actives have a fitted effect of over 35% in size
Vaccinia Venus: inhibitors of vaccinia virus (Venus reporter) | AID 720580 | Vaccinia virus Venus reporter expression, fluorescence | actives 0.46% (n = 330,000) | Potency, µM (top dose mostly 36.5 µM), for the others: at the top dose activity change, negative = inhibition, actives largely listed as inhibitors; calls by dose curve; tested in A549 cells; note: potency is the fitted concentration of half-maximal effect; nearly all actives have a fitted effect of over 30% in size
An asterisk follows results filed as active; i = inactive; u = inconclusive; x = no result shown; ! = a repeat was not active; [ ] = another dose, or the depositor's remark. % is set by controls: 0 for no effect and ±100 for the full control effect.

SMILES	MARV entry inh	FMDV antiviral	HCMV inh	LASV entry inh	Vaccinia mCherry	Vaccinia Venus
Cc1ccc2nc(N/N=C/c3ccco3)cc(C)c2c1	x	34.5%	78.3	x	x	x
O=C(c1ccc2c(=O)n(Cc3ccco3)c(=S)[nH]c2c1)N1CCN(Cc2ccc3c(c2)OCO3)CC1	x	x	x	x	-21.9%	u
O=[N+]([O-])c1ccc(S(=O)(=O)N2CCN=C2SCc2cccnc2)cc1	1.6%[46.1 µM]	0.0%	-72.8*	u	u	u
Cc1ccsc1CN1CCc2nnc(CCNC(=O)c3ccc(F)cc3)n2CC1	x	-4.4%	x	x	i	-17.8%
COc1ccc(S(=O)(=O)N2CCOCC2)cc1NC(=O)CSc1nnnn1C1CC1	11.9%	7.1%	-60.4*	7.4%	-20.5%	-13.2%
COc1ccc(OCC(=O)OCc2cc(=O)n3nc(C4CC4)sc3n2)cc1	x	-3.6%	14.9	-15.6%[46.1 µM]	-7.4%	-3.4%
O=C1C2CC=CCC2C(=O)N1SC(Cl)(Cl)Cl (configuration not stated)	x	x	-74.0*	x	x	x
CCN(CCCCCN(C)C)Cc1cc2ccccc2o1	10.3µM*	-0.2%	-23.3	u	-22.0%	-13.3%
CCOc1ccc(CCNC(=O)C2CC(=O)N(CCc3ccc(OC)c(OC)c3)C2)cc1OCC (configuration not stated)	-3.7%	-15.8%	-14.4	27.4%	-16.7%	-20.9%
CCOC(=O)c1c(C)nc2sc3c(=O)n(-c4ccc(OC)cc4)cnc3c2c1-c1ccc(OC)cc1	2.4%	-1.1%	-6.0	-9.4%	-14.9%	-3.4%
O=C(Nc1c(C(=O)N2CCN(c3ccccc3F)CC2)oc2ccccc12)c1cccc(F)c1	x	12.6%	-15.8	1.2%[46.1 µM]	-16.4%	0.2%
CCOc1ccccc1-n1c(=S)sc2c(=O)n(-c3ccc(C)cc3)c(=S)[nH]c21	u	1.5%	12.2	u	-1.0%	-21.2%
C[N+]1(CC(=O)c2ccc(Cl)c(Cl)c2)CCOCC1	x	x	x	x	i	-18.1%
CCn1cc(C(=O)N[C@@H](CCSC)C(=O)NCCCN2CCOCC2)c(=O)c2cc3c(cc21)OCO3	x	2.3%	-14.6	x	x	x
CCCCCCCCNCCS(=O)(=O)NCCCCCCCC	x	u	-101.8*	x	i	-15.5%
CCCOCCOC(=O)c1[nH]c2c(c1C)C(=O)CC(c1cc(OC)ccc1OC)C2 (configuration not stated)	x	u	-80.4*	x	u	-25.9%
Cc1c(C(=O)Nc2cccc(C(F)(F)F)c2)sc2nc[nH]c(=O)c12	x	-0.2%	7.7	-14.7%[46.1 µM]	-6.8%	-20.3%
O=C(N/N=C/c1c[nH]c2ccccc12)c1[nH]c2ccc(Br)cc2c1-c1ccccc1	u	u	-86.1*	u	x	x
O=C(COc1ccc(F)cc1)NC1CC(=O)N(c2ccc3c(c2)OCCO3)C1 (configuration not stated)	x	12.2%	-107.7*	18.1%[46.1 µM]	-2.2%	-1.8%
CCN(Cc1ccccc1)C(=O)COC(=O)c1cc(S(=O)(=O)Nc2c(C)n(C)n(-c3ccccc3)c2=O)ccc1C	-13.5%[46.1 µM]	14.2%	-64.7*	-15.7%[46.1 µM]	-4.3%	-10.8%
C=CCSc1ncc(CO)n1Cc1ccccc1	0.4%[46.1 µM]	11.7%	u	11.0%[46.1 µM]	-0.2%	-15.2%
O=C(O)CCCc1ccc(N(CCCl)CCCl)cc1	3.16µM*!	-4.2%	0.8	-28.5%	-8.0%	-23.9%
COCCCNc1nc(-c2ccncc2)nc2ccccc12	u	-23.8%	13.9	-19.9%	-16.0%	-11.4%
CCOC(=O)C1(C(=O)OCC)CC2=C(C=CC3=C(C=C2)CC(C(=O)OCC)(C(=O)OCC)C3)C1	6.2%[14.2 µM]	x	x	x	x	x
Cc1ccc(C)c(-n2nnnc2Sc2nc([N+](=O)[O-])nn2C)c1	u	1.9%	-70.3*	-0.3%	u	u
SMILES	MARV entry inh	FMDV antiviral	HCMV inh	LASV entry inh	Vaccinia mCherry	Vaccinia Venus
Cc1cccn2c(=O)c3cc(C(=O)NCc4ccccc4)c(=N)n(CCCN4CCOCC4)c3nc12	x	-8.9%	-30.8	x	x	x
COc1ccc2oc3cc(C)[n+]([O-])c(-c4ccc(Br)cc4)c3c2c1	-27.6%	31.6µM*	-84.3*	u	-26.8%	-16.4%
CCOc1ncccc1C(=O)N1CCN(c2cccc(C)c2C)CC1	u	u	-96.0*	u	-12.0%	u
Cn1c(=O)[nH]c(=O)c2[nH]c(N(Cc3ccccc3)Cc3ccccc3)nc21	-3.4%[46.1 µM]	39.8µM*	74.7	u	x	u
CCNC(=O)C1CCCN(C(=O)c2cc(F)cc(F)c2)CC1 (configuration not stated)	x	-14.1%	-92.7*	x	i	3.4%
CC(Oc1ccc(Br)cc1)C(=O)NC1CCN(Cc2ccccc2)CC1 (configuration not stated)	12.6µM*	-28.1%	-27.6	-30.8%	-4.1%	-16.0%
Nc1ccc(O)c2c1C(=O)c1ccccc1C2=O	34.1%	-23.9%	-33.9	8.3%	210.4%	191.8%
O=C(c1cc(COc2ccc(F)cc2Cl)on1)N1CCC(OCc2cccnc2)CC1	-2.9%[46.1 µM]	-14.1%	-67.9*	-4.2%	-8.4%	-4.1%
COc1ccc(CCNC(=O)c2cc3c(=O)n(C)c4ccccc4c3s2)cc1OC	2.9%[46.1 µM]	-26.6%	-3.5	4.7%[46.1 µM]	-6.3%	-12.0%
CCCN1C(=O)c2ccccc2NC1c1ccc(OC)c(COc2cccc(OC)c2)c1 (configuration not stated)	x	x	x	x	5.2%	-18.4%
COc1ccccc1N1CCN(CC(O)COc2cccc3ccccc23)CC1 (configuration not stated)	u	-17.2%	17.0	20.6µM*!	-13.0%	-13.6%
CC1=CN2C(=N)/C(=C/c3ccc([N+](=O)[O-])o3)C(=O)N=C2S1	u	25.1µM*	-95.8*	-14.2%	52.9%	108.7%
CC(=NNC(=S)N1CC2CCC(CC2)C1)c1cnccn1	u	-16.6%	-95.8*	0.282µM*	15.8µM*	u
Cc1ccc(CS(=O)(=O)c2ccc(C(=O)N3CCCCC3)cc2[N+](=O)[O-])cc1	u	u	-26.8	-34.6%	-25.1%	-13.4%
COC(=O)[C@H]1O[C@@H](c2c(OC)c(OC)c(C)c(OC)c2OC)[C@H](C)[C@@H](O)[C@@H]1C	6.2%[14.2 µM]	x	x	x	x	x
c1cn2cc(-c3ccc4c(c3)OCO4)nc2s1	u	-2.4%	30.5	10.3µM*	x	x
Cn1c(=O)c(-c2ccc(Cl)cc2)nc2cnc(N3CCOCC3)nc21	x	24.6%	x	x	x	x
O=c1c(S(=O)(=O)c2ccccc2)cn(Cc2ccccc2)c2cc(N3CCOCC3)c(F)cc12	x	-7.8%	-26.8	u	-6.2%	-16.0%
Cc1ccc(C(c2ccccc2)c2c(C)[nH]c3ccccc23)s1 (configuration not stated)	x	-21.2%	-83.4*	4.0%[46.1 µM]	-8.3%	0.5%
CCN(Cc1ccncc1)Cc1nc(Cc2ccccc2Cl)no1	x	u	-60.7*	x	x	x
CCCc1cc(-c2[nH]ncc2-c2ccc(C(=O)OCC)o2)c(O)cc1O	u	x	-62.0*	-17.4%	u	u
Cc1nc(NC(=O)/C=C/c2ccco2)sc1C	-20.1%	28.2%	89.9	0.6%	u	-26.1%
CN(C)c1ccc([C@@H]2[C@@H]([N+](=O)[O-])[C@H]3C=Cc4ccccc4N3[C@H]2C(=O)c2ccc(Cl)cc2)cc1	-14.4%	-23.5%	-66.9*	-3.6%	-13.1%	15.4%
O=C(Nc1ccccc1)c1ccc(N2CCN(c3ccccn3)CC2)c(S(=O)(=O)N2CCOCC2)c1	u	-10.9%	-27.0	-18.7%	x	x
C#Cc1cccc(C(=O)NCc2nc(-c3ccccc3NC(=O)C3CCCO3)oc2C)c1 (configuration not stated)	x	-7.0%	x	x	-6.7%	1.2%
